Source: PubChem BioAssay (several laboratories)
An excerpt weighted towards active compounds, which were near 5.4% of everything screened.
CSC inhib: cancer stem cell inhibition | inhibition, % at 7.5 µM | cancer stem cell-like cells viability, luminescence | 1.1% of 300,000 active; in the data active = inhibition above about 75%; inconclusive = no clear call, values can overlap the other calls; tested in HMLE shEcad cells
Calb FLC: C. albicans growth modulation with fluconazole. C. albicans CaCi-2 (fluconazole-resistant clinical isolate) + fluconazole, Alamar Blue growth, 48 h. growth inhibition, % (no concentration beside the values). 0.57% of 300,000 active. AID 1979;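 active = growth inhibition above about 58% in most replicates, limit read from the data, passing the limit was not always enough; inconclusive = exactly half the replicates above a set limit; inactive = most replicates below a set limit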;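 also: all wells also contain fluconazole at 8 µg/ml as a sub-toxic cotreatment; 0% = median of DMSO wells and 100% = median of geldanamycin control wells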
ALR H2O2 inh: inhibitors of human sulfhydryl oxidase ALR | P55789 | purified ALR, DTT oxidation, H2O2 HRP-luminol luminescence | inhibition, % (concentration not given with the values) | 3.8% of 290,000 active | AID 485317;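 active = mean replicate inhibition above about 79%, with every replicate also reaching it, limit read from the data; inconclusive = only one of the two criteria met; inactive = mean below limit and not every replicate reaching it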
PP1 inh: blocks human PP1-alpha phosphatase, a PP5 counter-screen; P62136; purified PP1alpha, OMFP fluorescence; inhibition, % at 6.7 µM; 0.9% of 320,000 active; AID 2235;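 active = inhibition above the mean inhibition of all tested compounds plus 3 SD, computed separately for each screening campaign, cut at about 15% in these data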
PP5 inh: inhibitors of human protein phosphatase 5 (PP5); P53041; 0.18% of 320,000 active; purified PP5c, OMFP substrate fluorescence; inhibition, % at 6.7 µM; AID 1987;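 active = inhibition above the campaign's mean inhibition across all tested compounds plus 3 SD, cut at about 9.5% in these data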;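 also: 0% = DMSO only and 100% = 100 µM cantharidin control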
Target sequence (P53041 whole entry, looked up): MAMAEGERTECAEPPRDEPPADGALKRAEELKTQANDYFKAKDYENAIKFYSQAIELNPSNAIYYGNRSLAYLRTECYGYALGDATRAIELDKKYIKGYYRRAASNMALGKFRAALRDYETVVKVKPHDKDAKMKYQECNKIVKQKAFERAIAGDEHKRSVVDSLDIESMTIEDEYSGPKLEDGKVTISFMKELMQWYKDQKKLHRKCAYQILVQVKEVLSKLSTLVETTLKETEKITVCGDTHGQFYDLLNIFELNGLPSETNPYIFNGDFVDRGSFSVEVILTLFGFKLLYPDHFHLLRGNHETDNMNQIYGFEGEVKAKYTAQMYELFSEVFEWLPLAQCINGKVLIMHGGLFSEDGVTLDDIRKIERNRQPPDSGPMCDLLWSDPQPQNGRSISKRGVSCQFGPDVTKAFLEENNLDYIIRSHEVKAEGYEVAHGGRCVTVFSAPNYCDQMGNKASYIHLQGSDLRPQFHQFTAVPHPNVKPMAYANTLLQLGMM
* marks the source's active call; other numbers are inactive results; ? = inconclusive; / = no result given.

SMILES | CSC inhib | Calb FLC | ALR H2O2 inh | PP1 inh | PP5 inh
COc1ccc(-c2nnc(NC(=O)c3ccc4c(c3)OCCO4)o2)cc1 | 37.4 | -1.1 | 0.0 | 10.8 | -0.5
CCOc1ccc(/C=C2\SC(=S)N(CCCC(=O)NCCCN3CCOCC3)C2=O)cc1 | 42.0 | -3.6 | -1.3 | -1.9 | 1.1
C=CCOc1ccc(/C=C2\SC(=Nc3cccnc3)NC2=O)cc1 | 23.4 | -0.9 | -13.4 | 15.5* | 1.7
CCOC(=O)c1ccc(NC(=O)CCc2ccc(CC)o2)cc1 | -4.0 | 19.0 | 12.8 | -0.9 | 2.4
O=C(CSc1ncnc2[nH]ncc12)Nc1cccc(Oc2ccccc2)c1 | 19.6 | 11.8 | 98.4* | 6.9 | 1.9
Cc1ccc(CSCC(=O)NCc2ccc3c(c2)OCO3)cc1 | 2.1 | 5.1 | -5.7 | -0.4 | 2.8
O=C(NN1C(=O)/C(=C/c2ccc(O)cc2)SC1=S)c1ccccc1O | 15.2 | 33.8 | 99.4* | 0.1 | -0.4
Cc1cccc(NC(=O)[C@@H]2CCCN2C2=NS(=O)(=O)c3ccccc32)c1C | / | / | / | -2.8 | 0.9
C=C(C)Cn1c(N)cc(=O)nc1SCC(=O)Nc1cccc(C(F)(F)F)c1 | -9.3 | -4.4 | 97.2* | -0.8 | 0.6
COC(CN(C)C(=O)c1ccc2c(c1)NC(=O)c1ccccc1S2)OC | -4.6 | 119.6* | -5.1 | / | /
O=C1C2CCCN2c2ccc(S(=O)(=O)N3CCOCC3)cc2N1Cc1cccc(C(F)(F)F)c1 (stereo not given) | -0.7 | 6.6 | / | 30.0* | 1.2
O=C(O)c1cc(S(=O)(=O)N2CC=C(c3ccccc3)CC2)ccc1O | / | / | 4.1 | 2.7 | 4.2
CCCn1c(CCC(=O)O)ccc1-c1cccs1 | 8.8 | -3.3 | 98.7* | 0.7 | -0.8
O=C(O)c1ccc(/C=N/n2c(C3CCCCC3)n[nH]c2=S)cc1 | -2.6 | -4.8 | 97.6* | 1.8 | -2.1
O=C(CCCCCCCC(=O)NCC1CCCO1)NCC1CCCO1 (stereo not given) | -0.2 | -4.1 | 0.9 | -12.5 | -0.5
CCOc1ccc(NC2c3ccccc3C(=O)N2Cc2ccc3c(c2)OCO3)cc1 (stereo not given) | 15.3 | 6.5 | / | 6.5 | 1.7
CCN1c2ccccc2NC2N=C(OC)C(c3ccccc3)C21 (stereo not given) | 0.5 | 5.7 | 98.6* | -2.1 | 0.7
COc1ccccc1CCC(=O)Nc1ccc(S(=O)(=O)Nc2cc(C)nc(C)n2)cc1 | -12.3 | 7.6 | 54.5 | -4.1 | -0.3
Cc1ccc(C(=O)NCC(=O)OCC(=O)Nc2ncc(C(F)(F)F)cc2Cl)cc1 | -4.6 | 17.7 | -6.0 | -1.6 | -0.2
Cc1ccccc1-c1ccnc2[nH]n(-c3ccccc3)c(=O)c12 | -3.7 | 78.5* | 0.6 | 3.2 | 1.1
CC(/C=N/n1c(-c2cc(C)[nH]n2)n[nH]c1=S)=C\c1ccccc1 | 3.1 | 31.2 | 61.4 | 6.0 | 2.9
COc1ccc(OC)c(-c2csc(NC(=O)c3ccc(F)cc3)n2)c1 | 85.7* | -0.4 | 5.0 | -5.7 | 2.0
O=C(O)c1ccccc1-c1ccccc1C(=O)Nc1ccc(F)cc1 | -18.3 | -5.2 | 1.8 | 1.9 | 1.2
O=C(c1ccco1)N1CCN(C(=O)c2ccc(COc3ccc(Cl)cc3Cl)o2)CC1 | -0.3 | 19.5 | 48.8 | 1.3 | 1.1
CC1(C)CC(N2CCCC2)=CC(=[N+]2CCCCCC2)C1 | 35.5 | 88.2* | -7.6 | -6.8 | -2.2
SMILES | CSC inhib | Calb FLC | ALR H2O2 inh | PP1 inh | PP5 inh
CC(=O)Nc1ccc(S(=O)(=O)n2cnc3cc(C)c(C)cc32)cc1 | -13.4 | 5.8 | 21.9 | -4.2 | -2.3
COc1cc(/C=C2\C(=N)N3N=CSC3=NC2=O)ccc1OS(=O)(=O)c1ccccc1 | -6.8 | -4.3 | 98.0* | / | /
O=c1[nH]n2c(C(F)(F)F)cc(C3CC3)nc2c1N=Nc1ccccc1 | 21.3 | 88.4* | / | 9.7 | 3.4
COC(=O)C1=C(C)NC(C)=C(C(=O)OCC2CCCO2)C1c1cccc(Cl)c1 (stereo not given) | -7.2 | -9.4 | -3.6 | -1.9 | 2.8
Cc1ccccc1OCC(=O)Nc1ccc(S(=O)(=O)Nc2ccccn2)cc1 | 0.7 | -21.5 | 98.5* | -1.8 | 2.1
O=C1OCCC1Sc1nnc(-c2ccc(Cl)cc2)n1Cc1ccccc1 (stereo not given) | 15.2 | 11.5 | -3.0 | 5.2 | -1.4
COCCNc1c2c(nc3c(-c4ccccc4)c(C)nn13)CCC2 | 27.3 | -1.6 | / | -3.1 | -1.5
CCc1noc(C)c1C(=O)Nc1cc(Cl)ccc1N1CCCC1 | -5.9 | 10.8 | 98.6* | -2.2 | 2.5
